According to a collection of fitness landscapes (doi:10.1016/j.celrep.2020.107928):
Over roughly 81,000 sequences, “one-hybrid fitness for binding parS DNA” has its median near -0.17; the highest 2% begin near 0.51. The sample as a whole holds a higher share of the highest values than the screen did.

B1: Caulobacter ParB omega fusion; a variant is named by its letters at X, in order, B8GW30 (parent)
chain: MESVVVGEPGMSEGRRGLGRGLSALLGEVDAAPAQAPGEQLGGSREAPIEILQRNPDQPRRTFREEDLEDLSNSIREKGVLQPILVRPSPDTAGEYQIVAGERAWRAAQRAGLKTVPIMVRELDDLAVLEIGIIENVQRADLNVLEEALSYKVLMEKFERTQENIAQTIGKSXSHVANXMRLLXLPDEVQSYLVSGELTAXHARAIAAAADPVALAKQIIEGGLSVRETEALARKAPNLSAGKSKGGRPPRVKDTDTQALESDLSSVLGLDVSIDHRGSTGTLTITYATLEQLDDLCNRLTRGI

Variants of: B1
Experiment: one-hybrid fitness for binding parS DNA (scaled: cognate 1, non-cognate 0); higher = stronger binding
Conditions: with parS DNA site
In short: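 Fitness is the rescaled log change in variant-to-wild-type read ratio, measured by Illumina sequencing of plasmids before and after bacterial one-hybrid selection. The scale puts cognate at 1 and non-cognate at 0. Selection of Caulobacter ParB libraries, four specificity codons randomised, took place in E. coli USO with a HIS3 reporter, site 19 bp from the promoter, over 48 hours at 37°C on M9-minus-histidine with 0.1 mM IPTG and 5 mM 3-AT.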

Variant | one-hybrid fitness for binding parS DNA
ARLQ | ≤ 0.2
CHSG | ≤ 0.2
RCML | 0.201
PFAT | ≤ 0.2
QRRC | ≤ 0.2
SRTM | ≤ 0.2
KSRC | ≤ 0.2
RFWG | 0.744
RIWY | 0.471
RHWG | 0.844
RIWM | 0.361
RHWQ | ≤ 0.2
RKWY | 0.393
RKWF | 0.219
RKWG | 0.952
KFWG | ≤ 0.2
RIWG | 0.985
DFWG | ≤ 0.2
RHWM | ≤ 0.2
KKLC | ≤ 0.2
FRWG | ≤ 0.2
IIKT | ≤ 0.2
IYPT | ≤ 0.2
DRGE | ≤ 0.2
FVTP | ≤ 0.2

Variant | one-hybrid fitness for binding parS DNA
HMNE | ≤ 0.2
PPQC | ≤ 0.2
RERK | ≤ 0.2
DGKG | ≤ 0.2
IFLY | ≤ 0.2
DNYC | ≤ 0.2
ALFC | ≤ 0.2
RSWG | 0.93
REWG | ≤ 0.2
RAWK | ≤ 0.2
RDWG | ≤ 0.2
RSWF | ≤ 0.2
RCWG | 1.02
RAWG | 0.989
RPWG | ≤ 0.2
RAWM | 0.35
NGLR | ≤ 0.2
NTER | ≤ 0.2
REFQ | ≤ 0.2
WDSN | ≤ 0.2
KYTC | ≤ 0.2
TIAK | ≤ 0.2
PMKR | ≤ 0.2
RLVK | ≤ 0.2
RLKH | 0.247

Variant | one-hybrid fitness for binding parS DNA
RLKG | 0.945
RLVG | 0.991
RLKP | ≤ 0.2
RLVQ | ≤ 0.2
QRLA | ≤ 0.2
IESL | ≤ 0.2
KWDD | ≤ 0.2
RVDM | 0.258
RVNC | 0.947
RVDC | 0.846
RVNR | ≤ 0.2
RVNE | ≤ 0.2
RVDF | ≤ 0.2
YLAV | ≤ 0.2
CPVL | ≤ 0.2
ANSF | ≤ 0.2
GFRL | ≤ 0.2
RRFM | ≤ 0.2
RRFD | ≤ 0.2
RRAP | ≤ 0.2
RRAG | 0.738
RRFG | 0.831
RRAR | ≤ 0.2
SKVG | ≤ 0.2
CPAW | ≤ 0.2

Variant | one-hybrid fitness for binding parS DNA
QCMI | ≤ 0.2
DCNA | ≤ 0.2
RHPA | ≤ 0.2
RHIA | 0.316
RHYA | 0.562
RHNA | 0.543
RHRA | 0.58
DHNA | ≤ 0.2
RHDA | 0.545
WLCT | ≤ 0.2
EVML | ≤ 0.2
IDCL | ≤ 0.2
LAVM | ≤ 0.2
TSYY | ≤ 0.2
APPD | ≤ 0.2
GVQC | ≤ 0.2
TPMT | ≤ 0.2
IMES | ≤ 0.2
QKYV | ≤ 0.2
NYKT | ≤ 0.2
QTEY | ≤ 0.2
RAAH | ≤ 0.2
RAFN | 0.426
RAFS | 1.02
RAAD | ≤ 0.2

Variant | one-hybrid fitness for binding parS DNA
RAFP | ≤ 0.2
RAAS | 1
FSYG | ≤ 0.2
WYKS | ≤ 0.2
CKSM | ≤ 0.2
QYLA | ≤ 0.2
RTIP | ≤ 0.2
RTIS | 1.01
RTLN | 0.43
RTRP | ≤ 0.2
RTRH | 0.4
RCHY | 0.46
RTLS | 1.01
RTHY | 0.544
RTRS | 0.83
RTIH | ≤ 0.2
RTLD | ≤ 0.2
RSHY | 0.491
APQT | ≤ 0.2
KERF | ≤ 0.2
LPLK | ≤ 0.2
GVFL | ≤ 0.2
VTMY | ≤ 0.2
RDTG | ≤ 0.2
RTSS | 0.938

Variant | one-hybrid fitness for binding parS DNA
RTPH | ≤ 0.2
RTWP | 0.271
RTPS | 0.822
RTYP | ≤ 0.2
RTPN | 0.211
RTWD | 0.22
RTWS | 1.05
RTYS | 1
RTSN | 0.422
RTYD | ≤ 0.2
RTSD | ≤ 0.2
NVPD | ≤ 0.2
TDEP | ≤ 0.2
APNE | ≤ 0.2
FINR | ≤ 0.2
PGNR | ≤ 0.2
YRNV | ≤ 0.2
PVLC | ≤ 0.2
WSCE | ≤ 0.2
QCQH | ≤ 0.2
RTHS | 0.944
RTHH | ≤ 0.2
RTHD | ≤ 0.2
RYFQ | ≤ 0.2
RYAM | 0.267

Variant | one-hybrid fitness for binding parS DNA
RYAC | 0.925
RYAK | ≤ 0.2
RYFK | ≤ 0.2
RYFC | 0.965
PLPR | ≤ 0.2
RSNQ | ≤ 0.2
RCYC | 1
RSYC | 0.931
RPYC | ≤ 0.2
RDNC | ≤ 0.2
RPNC | ≤ 0.2
RCNC | 0.941
RENC | 0.27
RSYN | 0.406
RSNC | 0.957
RSYD | ≤ 0.2
RDYC | ≤ 0.2
KDHC | ≤ 0.2
ISLY | ≤ 0.2
LALC | ≤ 0.2
LFYG | ≤ 0.2
TPSE | ≤ 0.2
GIAA | ≤ 0.2
MCGR | ≤ 0.2
RPDC | ≤ 0.2

Variant | one-hybrid fitness for binding parS DNA
RERC | 0.334
RSRC | 0.932
RSDN | 0.313
RCDC | 0.877
RSDC | 0.773
RSDD | ≤ 0.2
RPRC | ≤ 0.2
RCRC | 0.863
RDRC | ≤ 0.2
REDC | ≤ 0.2
RSRF | 0.281
AHPR | ≤ 0.2
NQNV | ≤ 0.2
QPDY | ≤ 0.2
SCMC | ≤ 0.2
LKGL | ≤ 0.2
CAST | ≤ 0.2
INPC | ≤ 0.2
ETLI | ≤ 0.2
FWGR | ≤ 0.2
